Results from ChEMBL document CHEMBL3988442, “University of Dundee, Small-Polar-MMV Screening Library” (2021).

Molecular target: AMP-activated protein kinase, AMPK (Homo sapiens) (UniProt P54646+O43741+P54619+Q9UGJ0+Q9Y478+Q13131+Q9UGI9)
Assay: AMP-dependent Kinase enzyme assay. An in vitro enzyme assay that detects ADP turnover that is directly proportional to AMPK activity. This uses naive AMPK that is activated during the assay with MK-8722
Format: functional
Parameters: scale not given: direction of the effect not stated beside the values
Conditions: 30 µM

Row | Compound | Percent Effect [%]
1 | CS(=O)(=O)CCCN1CCSCC1c1ccc(Cl)cc1 (centres undefined) | -4.65
2 | CC(C)c1nnc2n1CCN(Cc1cccc3c1OCCO3)C2 | 12.9
3 | CC(C)c1nn(C)cc1CNCc1cccnc1N(C)C | 0.312
4 | CCN1CC2(CCC1=O)CCN(Cc1cccc(OC(F)F)c1)CC2 | -0.304
5 | O=C(CCc1nc(-c2ccsc2)no1)NCC1CCN(C2CC2)C1 (centres undefined) | 1.07
6 | Cc1cc(C)n(CCCN(C)c2cc(N(C)C)ncn2)n1 | 0.376
7 | CN(C)S(=O)(=O)N1CCCC(c2nccnc2-c2cccc(Cl)c2)C1 (centres undefined) | 16
8 | CCN(C)C[C@@H]1CN(Cc2cnc3c(S(C)(=O)=O)cnn3c2)C[C@@H]1CO | -11.4
9 | CN1CC(C(=O)NCCc2ccc3c(c2)OCO3)CC1=O (centres undefined) | 3.69
10 | Cc1nc(CN2CCN(c3cc(CCN)ncn3)CC2)cs1 | -0.86
11 | CCN(Cc1cccnc1)C1CCN(c2ccccc2)C1=O (centres undefined) | -2.42
12 | FC(F)(F)c1cccc(OC2CCN(Cc3ncc[nH]3)CC2)c1 | 7.66
13 | COc1cccc(S(=O)(=O)N2CCN(C)[C@@H]3CS(=O)(=O)C[C@@H]32)c1 | 1.52
14 | Cc1cc(-c2cnc(N3CCSCC3)nc2C(C)C)on1 | 16
15 | Cn1ccc(C(=O)N2CCC(Cc3ccc4ncccc4c3)CC2)n1 | 15.1
16 | O=C(c1cncc(NCC2COc3ccccc3C2)n1)N1CCCCC1 (centres undefined) | 16.5
17 | CSc1ccc(OCCN2CCNC(=O)CC2)cc1 | 9.33
18 | Cc1nc(CC(C)C)cc(C(=O)N2C[C@@H](N(C)C)[C@H](C(C)C)C2)n1 | -4.31
19 | CC1CCN(Cc2ccccc2CNC(=O)C2CNC(=O)N2)CC1 (centres undefined) | -1.18
20 | NC(=O)c1ccc(N2CCN(CCCc3cn[nH]c3)CC2)cc1 | -7.64

Row | Compound | Percent Effect [%]
21 | COCc1nc(CN2CCN(c3ccc(OC)cc3)C(=O)C2C)no1 (centres undefined) | 6.42
22 | CCCc1nnc(N2CCC(N3CCN(CCO)CC3)CC2)o1 | -0.32
23 | COc1c(C2CCCN2CC(=O)N(C)Cc2ccco2)c(C)nn1C (centres undefined) | 1.41
24 | O=C(NCCCn1cccn1)C1COCC(=O)N1Cc1ccccc1 (centres undefined) | -3.92
25 | COCC1CCN(c2ccnc3ccsc23)C1 (centres undefined) | 4.92
26 | COC(CNC(=O)CNC(=O)c1ccccc1)c1cccc(Cl)c1 (centres undefined) | 4.84
27 | CCC(Nc1ccc(CCN2CCOCC2)cc1)C(N)=O (centres undefined) | -3.46
28 | CN(C)c1nc(CNC(=O)Nc2cccc([S+](C)[O-])c2)cs1 (centres undefined) | 5.35
29 | CC1(C)CC(CN2CCC3(CCC(=O)N(C4CCC4)C3)CC2)CCO1 (centres undefined) | -1.15
30 | CCCc1nnc(N2CCC(C3CCN(C)CC3)CC2)o1 | -1.66
31 | COc1ccc2c(c1)OCC(Cc1cc(C(=O)N3CCCC3)ccn1)C2 (centres undefined) | 0.531
32 | NC1CCCc2c1cnn2-c1cc(F)cc(F)c1 (centres undefined) | 10.6
33 | FC(F)(F)c1csc(N2CCN(Cc3ccccn3)CC2)n1 | 7.24
34 | COC(=O)CNC(=O)c1ccn(-c2ccc(Cl)c(Cl)c2)n1 | 13.8
35 | c1cc(N2CCC(CN3CCOCC3)CC2)c2sccc2n1 | 2.28
36 | CN1CCN(CCOc2ccc(NC(=O)c3cnc[nH]3)cc2)CC1 | 0.519
37 | COC(=O)c1occc1Cn1cc(Br)cn1 | -0.99
38 | Cc1nnc(C(C)N2CCCN(Cc3noc(C4CC4)n3)CC2)o1 (centres undefined) | -4.62
39 | CCN(CC(=O)N(C)C)C(=O)c1ccc(-c2nc(C)cs2)cc1 | 8.68
